Source: PubChem BioAssay (EPA / NIEHS)
Activity calls are given as the source filed them. Rule for the calls: active = hit-call score of the fitted dose curve at least 0.9, where 1 is the maximum; inactive = score below 0.9.

How the values were obtained:
[1] = ATG_E_Box_CIS: Attagene CIS-FACTORIAL HepG2 Assay for human Enhancer Box (E-box) (AID 2282936); conditions: HepG2 E-box cis-reporter transcription, actives raise or lower the signal
Method in brief: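 Transiently transfected HepG2, endogenous TF-driven reporters, 24 h dosing. Readout: RT-PCR plus capillary electrophoresis of fluorescent reporter fragments. Gain or loss of signal fitted bidirectionally against DMSO baseline.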

[2] = ATG_M_61_CIS: Attagene CIS-FACTORIAL HepG2 Assay for M61 Transcription Factor (Internal Marker) (AID 2282937); conditions: HepG2 Attagene CIS-FACTORIAL M61 internal marker reporter; actives raise or lower the signal
Method in brief: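 Cells were transfected with reporter units under cis-regulatory promoters, treated with chemicals for 24 h, then lysed for RNA. Reporter transcripts were quantified by RT-PCR and capillary electrophoresis, and activity was fitted bidirectionally against DMSO.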

[3] = ATG_EGR_CIS: Attagene CIS-FACTORIAL HepG2 Assay for human Early Growth Response 1 (EGR1) (AID 2282938); conditions: HepG2 Attagene CIS-FACTORIAL EGR reporter mRNA; actives raise or lower the signal
Method in brief: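 Endogenous TF activity in HepG2 liver cells was gauged through cis-promoter reporter constructs transiently transfected. After 24 h dosing, reporter mRNA was quantified by RT-PCR and capillary electrophoresis, and curves fitted in both directions versus DMSO.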

[4] = ATG_M_19_CIS: Attagene CIS-FACTORIAL HepG2 Assay for M19 Transcription Factor (Internal Marker) (AID 2282939); conditions: HepG2 Attagene CIS-FACTORIAL M19 internal marker reporter; actives raise or lower the signal
Method in brief: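 Transfect HepG2 with MRTU reporter library → dose chemical, 24 h → isolate total RNA, reverse-transcribe with oligo(dT) → PCR, 6-FAM label, HpaI cut (2 h, 37 C) → capillary electrophoresis. Bidirectional fit vs DMSO.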

[5] = ATG_Ets_CIS: Attagene CIS-FACTORIAL HepG2 Assay for human Erythroblast Transformation Specific (ETS) (AID 2282941); conditions: HepG2 ETS cis-reporter transcription, actives raise or lower the signal
Method in brief: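 Bidirectional fit versus DMSO of reporter mRNA signal, detected by RT-PCR and capillary electrophoresis in HepG2 cells transiently transfected with cis-element reporters and dosed 24 h.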

[6] = molecular target: Hepatocyte nuclear factor 3-beta (Homo sapiens) (UniProt Q9Y261); test: ATG_FoxA2_CIS: Attagene CIS-FACTORIAL HepG2 Assay for human Forkhead box A2 (FOXA2) (AID 2282942); conditions: HepG2 cis-reporter transcription factor activity, 24 h; actives raise or lower the signal
Hepatocyte nuclear factor 3-beta (Homo sapiens), sequence (Q9Y261 whole entry, looked up): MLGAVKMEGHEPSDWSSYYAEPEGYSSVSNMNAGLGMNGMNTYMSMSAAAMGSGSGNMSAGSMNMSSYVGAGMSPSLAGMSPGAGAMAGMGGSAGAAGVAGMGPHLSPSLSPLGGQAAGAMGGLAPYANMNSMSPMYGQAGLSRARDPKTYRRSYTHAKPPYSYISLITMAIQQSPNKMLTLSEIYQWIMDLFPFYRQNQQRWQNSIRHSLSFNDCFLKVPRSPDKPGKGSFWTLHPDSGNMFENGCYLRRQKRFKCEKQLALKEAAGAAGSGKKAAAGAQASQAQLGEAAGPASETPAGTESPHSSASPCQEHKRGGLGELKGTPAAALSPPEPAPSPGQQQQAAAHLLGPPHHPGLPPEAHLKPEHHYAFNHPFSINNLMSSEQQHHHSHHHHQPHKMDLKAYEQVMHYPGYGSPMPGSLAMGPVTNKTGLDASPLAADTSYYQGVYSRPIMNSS
Method in brief: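 Endogenous transcription factor activity was read in HepG2 cells carrying transiently transfected cis-promoter reporter units. After 24 h dosing, reporter mRNA was quantified by RT-PCR and capillary electrophoresis, and values fitted bidirectionally versus DMSO.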

[7] = ATG_GATA_CIS: Attagene CIS-FACTORIAL HepG2 Assay for human GATA Binding Protein (AID 2282944); conditions: HepG2 GATA cis-element reporter, Attagene multiplex mRNA; actives raise or lower the signal
Method in brief: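 Transient MRTU transfection, HepG2, 24 h compound exposure. Total RNA → oligo(dT) RT → PCR → 6-FAM primer extension → HpaI cut → CE. Bidirectional fit vs DMSO.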

[8] = ATG_GLI_CIS: Attagene CIS-FACTORIAL HepG2 Assay for human Zinc Finger Protein GLI1 (AID 2282945); conditions: HepG2, Attagene cis-factorial reporter mRNA, GLI element; actives raise or lower the signal
Method in brief: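 Transiently transfected HepG2 cells report endogenous transcription factor activity via cis-element-driven reporter units. After 24 h compound exposure, reporter mRNA was measured by RT-PCR with capillary electrophoresis; bidirectional fitting against DMSO baseline.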

[9] = molecular target: Bile acid receptor (Homo sapiens) (UniProt Q96RI1); test: ATG_IR1_CIS: Attagene CIS-FACTORIAL HepG2 Assay for human Nuclear Receptor Subfamily 1 Group H Member 4 (NR1H4), IR1 submotif (AID 2282946); conditions: IR1 reporter transcription, actives raise or lower the signal
Bile acid receptor (Homo sapiens), sequence (Q96RI1 whole entry, looked up): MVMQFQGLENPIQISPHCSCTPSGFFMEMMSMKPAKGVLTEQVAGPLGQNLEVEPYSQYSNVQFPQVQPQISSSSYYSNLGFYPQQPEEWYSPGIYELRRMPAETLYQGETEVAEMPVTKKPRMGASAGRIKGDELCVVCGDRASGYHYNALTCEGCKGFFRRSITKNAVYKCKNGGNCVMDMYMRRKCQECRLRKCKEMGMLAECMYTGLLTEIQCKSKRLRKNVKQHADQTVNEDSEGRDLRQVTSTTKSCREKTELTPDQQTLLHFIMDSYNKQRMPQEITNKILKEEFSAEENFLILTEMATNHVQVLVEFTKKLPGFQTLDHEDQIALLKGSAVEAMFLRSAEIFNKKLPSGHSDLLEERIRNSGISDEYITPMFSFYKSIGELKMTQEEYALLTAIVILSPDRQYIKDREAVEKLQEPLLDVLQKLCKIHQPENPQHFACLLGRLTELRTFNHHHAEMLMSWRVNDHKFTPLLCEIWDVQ
Method in brief: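 Fluorescence of capillary-separated, HpaI-digested RT-PCR reporter products gave IR1-element mRNA induction in HepG2 cells 24 h after dosing. Endogenous transcription factors drove the cis-regulated reporters; activity was fitted bidirectionally against DMSO.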

[10] = ATG_GRE_CIS: Attagene CIS-FACTORIAL HepG2 Assay for human Glucocorticoid Response Elements (GRE) (AID 2282947); conditions: HepG2 GRE cis-reporter, Attagene multiplex mRNA; actives raise or lower the signal
Method in brief: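 Read-out: fluorescent reporter-transcript fragments separated by capillary electrophoresis after RT-PCR. Transiently transfected HepG2 cells carrying cis-element-driven reporter units were dosed for 24 h; gain or loss of signal fitted against DMSO control.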

[11] = ATG_ISRE_CIS: Attagene CIS-FACTORIAL HepG2 Assay for human Interferon Regulatory Factor 1 (IRF1) binding to an Interferon-Stimulated Response Element (ISRE) (AID 2282948); conditions: HepG2 ISRE cis-reporter (Attagene), mRNA transcription readout; actives raise or lower the signal
Method in brief: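 Uses HepG2 liver cells transfected with cis-regulated reporters and measures mRNA 24 h post-dosing through RT-PCR, primer-extension labelling and capillary electrophoresis, with DMSO as negative control.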

[12] = ATG_M_32_CIS: Attagene CIS-FACTORIAL HepG2 Assay for M32 Transcription Factor (Internal Marker) (AID 2282949); conditions: HepG2 Attagene cis-factorial M32 reporter, mRNA; actives raise or lower the signal;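 note: background control marker of the multiplexed CIS panel rather than a real target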
Method in brief: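 Transient MRTU transfection of HepG2; 24 h compound treatment; TriZol RNA, oligo(dT) RT, reporter PCR, 6-FAM primer extension, HpaI cut, CE. Gain/loss of signal vs DMSO.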

[13] = ATG_M_06_CIS: Attagene CIS-FACTORIAL HepG2 Assay for M06 Transcription Factor (Internal Marker) (AID 2282950); conditions: HepG2 Attagene CIS-FACTORIAL M06 internal marker reporter; actives raise or lower the signal
Method in brief: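 Read-out is fluorescence of labelled reporter cDNA fragments resolved by capillary electrophoresis after RT-PCR. Cells: HepG2 carrying transfected cis-promoter reporter units, treated 24 h. Gain or loss of signal fitted relative to DMSO.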

[14] = molecular target: Hypoxia-inducible factor 1-alpha (Homo sapiens) (UniProt Q16665); test: ATG_HIF1a_CIS: Attagene CIS-FACTORIAL HepG2 Assay for human Hypoxia Inducible Factor 1 (HIF1A) (AID 2282951); conditions: HepG2 Attagene cis-factorial HIF1a reporter transcription; actives raise or lower the signal
Hypoxia-inducible factor 1-alpha (Homo sapiens), sequence (Q16665 whole entry, looked up): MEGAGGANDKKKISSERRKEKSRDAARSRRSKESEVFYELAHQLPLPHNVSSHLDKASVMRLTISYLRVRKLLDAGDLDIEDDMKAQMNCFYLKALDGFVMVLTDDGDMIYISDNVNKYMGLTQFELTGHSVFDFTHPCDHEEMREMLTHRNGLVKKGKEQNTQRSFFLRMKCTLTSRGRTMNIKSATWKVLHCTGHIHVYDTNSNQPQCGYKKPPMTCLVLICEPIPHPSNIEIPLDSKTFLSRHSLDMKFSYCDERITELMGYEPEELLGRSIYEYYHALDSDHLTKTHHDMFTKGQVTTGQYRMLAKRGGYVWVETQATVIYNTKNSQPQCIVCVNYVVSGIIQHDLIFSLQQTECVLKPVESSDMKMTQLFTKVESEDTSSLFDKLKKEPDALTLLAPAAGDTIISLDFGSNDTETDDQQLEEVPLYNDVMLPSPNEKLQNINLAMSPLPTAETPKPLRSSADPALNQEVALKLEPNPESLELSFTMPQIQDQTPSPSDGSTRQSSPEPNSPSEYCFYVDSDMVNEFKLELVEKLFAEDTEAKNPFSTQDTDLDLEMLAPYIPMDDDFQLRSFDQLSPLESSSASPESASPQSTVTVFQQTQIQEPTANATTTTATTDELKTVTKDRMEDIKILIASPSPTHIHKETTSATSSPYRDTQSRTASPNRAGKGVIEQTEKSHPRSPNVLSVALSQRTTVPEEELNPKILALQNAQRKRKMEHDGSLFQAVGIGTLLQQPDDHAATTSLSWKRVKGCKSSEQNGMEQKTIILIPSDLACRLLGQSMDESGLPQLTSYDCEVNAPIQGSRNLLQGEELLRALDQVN
Method in brief: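 Measures endogenous transcription-factor activity through cis-regulated reporter mRNA in HepG2. Cells dosed 24 h; transcripts quantified by RT-PCR with 6-FAM-labelled products separated by capillary electrophoresis; DMSO serves as negative control.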

[15] = molecular target: Hepatocyte nuclear factor 6 (Homo sapiens) (UniProt Q9UBC0); test: ATG_HNF6_CIS: Attagene CIS-FACTORIAL HepG2 Assay for human Hepatocyte Nuclear Factor 6 (HNF6) (AID 2282952); conditions: HepG2 Attagene cis-factorial HNF6 reporter transcription; actives raise or lower the signal
Hepatocyte nuclear factor 6 (Homo sapiens), sequence (Q9UBC0 whole entry, looked up): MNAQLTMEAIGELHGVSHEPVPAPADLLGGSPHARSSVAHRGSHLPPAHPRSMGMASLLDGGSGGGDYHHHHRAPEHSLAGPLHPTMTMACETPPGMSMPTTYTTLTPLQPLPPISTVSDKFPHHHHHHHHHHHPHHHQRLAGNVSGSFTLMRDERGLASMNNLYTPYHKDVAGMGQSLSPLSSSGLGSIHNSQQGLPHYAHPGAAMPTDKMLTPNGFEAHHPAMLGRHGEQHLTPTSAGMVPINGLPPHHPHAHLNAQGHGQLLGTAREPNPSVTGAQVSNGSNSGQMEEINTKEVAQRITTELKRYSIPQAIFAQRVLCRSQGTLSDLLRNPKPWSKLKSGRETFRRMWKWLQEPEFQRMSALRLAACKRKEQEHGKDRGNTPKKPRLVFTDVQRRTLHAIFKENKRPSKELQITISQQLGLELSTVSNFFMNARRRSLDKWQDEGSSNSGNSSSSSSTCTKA
Method in brief: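 Activity values derive from bidirectional fitting against DMSO of reporter mRNA levels, measured by capillary electrophoresis of labelled RT-PCR products from HepG2 cells exposed 24 h.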

[16] = ATG_MRE_CIS: Attagene CIS-FACTORIAL HepG2 Assay for human Metal Responsive Element (MRE) (AID 2282954); conditions: HepG2 MRE cis-reporter transcription, Attagene multiplex; actives raise or lower the signal
Method in brief: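 RT-PCR/capillary electrophoresis readout of reporter mRNA, 24 h post-dosing, in HepG2 cells transfected with multiplexed cis-regulated reporter constructs. Gain or loss of signal fitted bidirectionally against DMSO baseline.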

[17] = ATG_PBREM_CIS: Attagene CIS-FACTORIAL HepG2 Assay for human Phenobarbital-responsive Enhancer Module (PBREM) (AID 2282955); conditions: HepG2 PBREM cis-reporter, Attagene multiplexed transcription; actives raise or lower the signal
Method in brief: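 Fluorescence of labelled reporter cDNA fragments, resolved by capillary electrophoresis, gives mRNA induction in transfected HepG2 cells treated for 24 h; DMSO serves as negative control and baseline.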

[18] = ATG_FoxO_CIS: Attagene CIS-FACTORIAL HepG2 Assay for human Forkhead box O (FoxO) (AID 2282943); conditions: HepG2 Attagene cis-reporter, FoxO element, mRNA; actives raise or lower the signal
Method in brief: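 HepG2 cells transiently transfected with cis-element-driven reporter units report endogenous FoxO activity. After 24 h chemical exposure, reporter mRNA quantified by RT-PCR, fluorescent labeling, HpaI digestion and capillary electrophoresis; bidirectional fit versus DMSO.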

[19] = molecular target: Heat shock factor protein 1 (Homo sapiens) (UniProt Q00613); test: ATG_HSE_CIS: Attagene CIS-FACTORIAL HepG2 Assay for human Heat Shock Transcription Factor 1 (HSE) (AID 2282953); conditions: HepG2 HSE cis-reporter, Attagene RNA transcription; actives raise or lower the signal
Heat shock factor protein 1 (Homo sapiens), sequence (Q00613 whole entry, looked up): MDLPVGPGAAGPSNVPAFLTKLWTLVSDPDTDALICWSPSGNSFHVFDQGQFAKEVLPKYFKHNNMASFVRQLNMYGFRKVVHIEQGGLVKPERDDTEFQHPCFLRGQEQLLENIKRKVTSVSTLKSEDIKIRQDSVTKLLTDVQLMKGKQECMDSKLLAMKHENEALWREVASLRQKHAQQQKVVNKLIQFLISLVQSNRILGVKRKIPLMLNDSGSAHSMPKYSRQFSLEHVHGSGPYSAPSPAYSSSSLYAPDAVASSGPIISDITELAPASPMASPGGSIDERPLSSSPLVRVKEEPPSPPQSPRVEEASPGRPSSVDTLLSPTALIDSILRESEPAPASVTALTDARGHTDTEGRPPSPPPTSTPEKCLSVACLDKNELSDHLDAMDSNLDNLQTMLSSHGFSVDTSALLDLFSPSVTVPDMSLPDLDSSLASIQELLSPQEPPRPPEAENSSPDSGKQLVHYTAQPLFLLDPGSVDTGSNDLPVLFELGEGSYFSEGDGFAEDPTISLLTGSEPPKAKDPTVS
Method in brief: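 HepG2, transient MRTU transfection, cis-promoter reporters (endogenous TF activity). 24 h compound. RNA → oligo(dT) RT → PCR → 6-FAM primer extension → HpaI cut → CE. Bidirectional fit vs DMSO.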

SMILES	outcome [1]	outcome [2]	outcome [3]	outcome [4]	outcome [5]	outcome [6]	outcome [7]	outcome [8]	outcome [9]	outcome [10]	outcome [11]	outcome [12]	outcome [13]	outcome [14]	outcome [15]	outcome [16]	outcome [17]	outcome [18]	outcome [19]	AC50 [17]
CS(=O)(=O)c1ccc(C2=C(c3ccccc3)C(=O)OC2)cc1	inactive	inactive	inactive	inactive	inactive	inactive	inactive	inactive	inactive	inactive	inactive	inactive	inactive	inactive	inactive	inactive	inactive			
O=C1OC[C@H](Cc2cccc(O)c2)[C@H]1Cc1cccc(O)c1	inactive	inactive	inactive	inactive	inactive	inactive		inactive		inactive	inactive	inactive	inactive	inactive	inactive	inactive		inactive	inactive	33.5 µM (active)
O=C(c1ccccc1)C(O)c1ccccc1 (stereo not given)	inactive	inactive	inactive	inactive	inactive	inactive	inactive	inactive		inactive	inactive	inactive		inactive	inactive	inactive	inactive	inactive	inactive	
CCCC(=O)c1ccccc1	inactive	inactive	inactive	inactive	inactive	inactive	inactive	inactive		inactive	inactive	inactive			inactive		inactive	inactive	inactive	
COc1ccc(CCN2CCC(Nc3nc4ccccc4n3Cc3ccc(F)cc3)CC2)cc1	inactive	inactive	inactive	inactive	inactive	inactive		inactive	inactive	inactive	inactive	inactive	inactive			inactive	inactive	inactive	inactive	
CCCC(O)C(O)CO (stereo not given)	inactive	inactive	inactive	inactive	inactive	inactive	inactive	inactive	inactive	inactive	inactive	inactive	inactive	inactive	inactive	inactive	inactive		inactive	
CCOC(=O)CC(C)O (stereo not given)	inactive	inactive	inactive	inactive	inactive	inactive		inactive	inactive	inactive	inactive	inactive	inactive	inactive	inactive		inactive	inactive	inactive	
Cc1ccc(S(N)(=O)=O)cc1	inactive	inactive	inactive	inactive	inactive	inactive		inactive	inactive	inactive		inactive			inactive			inactive	inactive	
